# In the library only some 3.7% were active in any assay of this set; here they are far more common.
# VDR inhibitor: inhibitors of human vitamin D receptor. VDR-SRC2-3 peptide fluorescence polarization, 2 h. actives 0.93% (n = 400,000). P11473. Potency, µM, most hits filed as inhibitors
#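 After 23 nl compound addition and a short centrifugation, plates sat for 2 hours at ambient temperature; polarization of fluorescence then indicated loss of VDR binding to peptide SRC2-3.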
# TCR activator: activators of T cell receptors; primary human leukocytes, anti-CD3, IL-2 HTRF, 48 h; Potency, µM (doses to about 9.22 µM), usual class: activators; 330,000 tested, under 10 active; AID 504894
#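 Activity was scored as IL-2 release from primary human leukocytes given only a TCR signal (a-CD3 beads) plus compound for 48 hr. Detection used a two-antibody HTRF format read at 665nm.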
# PI5P4Ka inh: inhibitors of human PI5P4K alpha. P48426. PI5P4Kalpha enzyme, ADP-Glo luminescence, 60 min; hits give low values. max response, %. actives 1.2% (n = 330,000). AID 652105; active = max response of -50% or lower; inconclusive = between -30% and -50%; inactive = -30% or higher; note: value at the top dose of about 77 µM
# Target sequence (P48426 whole entry, looked up): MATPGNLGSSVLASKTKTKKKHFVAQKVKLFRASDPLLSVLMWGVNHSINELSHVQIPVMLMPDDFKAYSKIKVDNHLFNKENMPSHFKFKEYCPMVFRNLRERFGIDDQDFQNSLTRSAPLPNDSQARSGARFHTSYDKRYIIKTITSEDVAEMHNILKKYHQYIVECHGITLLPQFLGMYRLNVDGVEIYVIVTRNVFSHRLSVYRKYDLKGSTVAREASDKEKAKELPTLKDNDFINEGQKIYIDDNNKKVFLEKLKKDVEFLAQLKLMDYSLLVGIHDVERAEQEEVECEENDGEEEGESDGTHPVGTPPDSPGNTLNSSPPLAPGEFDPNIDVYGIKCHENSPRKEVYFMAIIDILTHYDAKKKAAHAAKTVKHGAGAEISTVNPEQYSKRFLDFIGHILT
#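 Quantitative HTS of the MLSMR library against PI5P4Kalpha with substrate. ATP added last at 5 microM final; room temperature, 60 minutes. Remaining ATP depleted, ADP converted and read as luminescence.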
# PLK1 PBD block: inhibitors of human PLK1 polo-box domain binding | Plk1 PBD binding of FITC phosphopeptide, fluorescence polarization | Potency, µM, hits mostly inhibitors | actives 2.8% (n = 360,000) | AID 720504; note: series mostly up to about 57 µM; nearly all actives have a fitted effect of over 65% in size
# FEN1 inh-1: human FEN1 inhibition; P39748; Recombinant FEN1 flap cleavage, fluorescence, 15 min; Potency, µM (top dose mostly 114 µM), hits mostly inhibitors; actives 0.35% (n = 390,000); AID 588795; note: nearly all actives have a fitted effect of over 65% in size
# Target sequence (P39748 whole entry, looked up): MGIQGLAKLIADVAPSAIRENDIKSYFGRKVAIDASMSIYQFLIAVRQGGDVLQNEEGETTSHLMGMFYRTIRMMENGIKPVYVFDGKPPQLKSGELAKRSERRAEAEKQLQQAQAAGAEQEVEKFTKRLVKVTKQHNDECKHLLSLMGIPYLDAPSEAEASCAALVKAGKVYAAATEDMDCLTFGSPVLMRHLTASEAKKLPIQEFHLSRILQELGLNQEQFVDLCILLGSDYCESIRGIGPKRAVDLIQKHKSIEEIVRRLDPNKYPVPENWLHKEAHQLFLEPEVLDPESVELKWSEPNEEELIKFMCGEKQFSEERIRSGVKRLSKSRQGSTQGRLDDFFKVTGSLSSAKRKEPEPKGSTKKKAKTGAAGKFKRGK
#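 Read-out was taken twice, immediately and after 15 min, following addition of 50 nM substrate to 10 nM FEN1 that had sat with test compound for 15 min at room temperature. Curves came from a four-parameter Hill model.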
# WRN helicase inh-1: blocks human WRN helicase. Q14191. WRN helicase unwinding, fluorescent forked duplex, kinetic. Potency, µM (top dose mostly 114 µM), actives largely listed as inhibitors. actives 0.46% (n = 360,000). AID 651768; note: nearly all actives have a fitted effect of over 55% in size
#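 Kinetic fluorescence helicase assay: unwinding of a quenched forked DNA duplex (100 nM final) with 2 mM ATP final raises red fluorescence (525/598 nm). Compounds sat 15 min at room temperature with 20 nM WRN beforehand.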
# VDR confirm: inhibits human vitamin D receptor, primary hit validation; shares compounds with VDR inhibitor; VDR-coactivator inhibition assay, qHTS confirmation; Potency, µM, hits mostly inhibitors; actives 89% (n = 840); AID 602199
# VDR FP: confirmation of human VDR-coactivator binding inhibitors, fluorescein label | Potency, µM (doses to about 57.1 µM), usual class: inhibitors | VDR-coactivator binding, fluorescein fluorescence polarization | actives 48% (n = 840) | shares compounds with VDR inhibitor
# VDR bla reporter: confirmation of human vitamin D receptor inhibitors in reporter cells; shares compounds with VDR inhibitor; actives 23% (n = 840); VDR beta-lactamase reporter cells, FRET ratio; cells co-treated with VDR agonist LG190178; AID 602202; Potency, µM (titrated, usually from 46.1 µM), hits mostly inhibitors
# VDR viability: cytotoxic in counter-screen for VDR inhibitors. shares compounds with VDR inhibitor. cytotoxicity counter-screen, cell viability, qHTS. Potency, µM (highest dose often 48.3 µM), usual class: cytotoxic. actives 18% (n = 840). AID 602204; note: nearly all actives have a fitted effect of over 75% in size
# FEN1 inh-2: FEN1 inhibition, cherry-pick retest. shares compounds with FEN1 inh-1. FEN1 flap cleavage, TAMRA/BHQ2 fluorogenic DNA substrate. Potency, µM, hits mostly inhibitors. actives 79% (n = 880). AID 720498; note: nearly all actives have a fitted effect of over 60% in size
# WRN helicase inh-2: WRN helicase inhibition, cherry-pick retest; shares compounds with WRN helicase inh-1; WRN helicase DNA unwinding, fluorescence kinetic; Potency, µM (series often up to 57.1 µM), usual class: inhibitors; actives 63% (n = 610); AID 720497; note: nearly all actives have a fitted effect of over 65% in size
# TO displacement: counter-screen for WRN helicase inhibitors: DNA binding. thiazole orange DNA binding displacement, fluorescence. actives 10% (n = 610). shares compounds with WRN helicase inh-1. Potency, µM (series often up to 57.1 µM), hits mostly inhibitors;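 note: drop in dye fluorescence marks compound binding to DNA; nearly all actives have a fitted effect of over 60% in size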
# BLM helicase inh: blocks human BLM helicase in WRN counterscreen; shares compounds with WRN helicase inh-1; Recombinant BLM helicase DNA unwinding, red fluorescence; Potency, µM (doses to about 57.1 µM), usual class: inhibitors; actives 60% (n = 610); AID 720503; note: nearly all actives have a fitted effect of over 60% in size
# TbPYK confirm: Trypanosoma brucei pyruvate kinase inhibition, cherry-pick confirmation; shares compounds with PLK1 PBD block; recombinant TbPYK, Kinase-Glo ATP luminescence; Potency, µM (doses to about 76.9 µM), hits mostly inhibitors; actives 67% (n = 890); AID 720569; note: nearly all actives have a fitted effect of over 70% in size
# TbPYK ADP-Glo: orthogonal confirmation of Trypanosoma brucei pyruvate kinase inhibitors. shares compounds with PLK1 PBD block. recombinant TbPYK, ADP-Glo luminescence, 60 min. Potency, µM (titrated, usually from 76.9 µM), most hits filed as inhibitors. actives 62% (n = 890). AID 720584; note: nearly all actives have a fitted effect of over 75% in size
# A number is an active result; n = inactive; u = inconclusive; x = no result shown; [ ] = remark or other dose. Unless noted, calls come from the whole dose curve; as a rule, active = well fitted curve in the direction sought with a large enough effect; inconclusive = small, poorly fitted or top-dose-only effect, or another doubt; inactive = no such curve, though single readings can be large; an effect the other way counts as inactive or inconclusive.
SMILES,VDR inhibitor,TCR activator,PI5P4Ka inh,PLK1 PBD block,FEN1 inh-1,WRN helicase inh-1,FEN1 inh-2,others
C[C@]12CC[C@@H]3[C@@H](CCC4=CC(=O)CC[C@@H]43)[C@@H]1CC[C@@H]2OC(=O)CCc1ccccc1,n,x,x,x,x,x,x,
COc1ccc(N2C(=O)/C(=C/C=C/c3ccccc3[N+](=O)[O-])C(=O)NC2=S)cc1,22µM,n,-91,1.3µM,u,25µM,x,VDR confirm=3.4;VDR FP=u;VDR bla reporter=u;VDR viability=n;TbPYK confirm=11µM;TbPYK ADP-Glo=25µM
COC(=O)c1nc(-c2ccc3c(n2)C(=O)C(N)=C(OC)C3=O)c(N)c(-c2ccc(OC)c(OC)c2O)c1C,10µM,n,n,n,16µM,u,38,
N[C@@H](CCCCP(=O)(O)O)C(=O)O,n,x,x,x,x,x,x,
COc1ccc(/C=C2/C(=O)N(Cc3ccco3)C(=O)N(C(C)C)C2=O)cc1,u,n,u,3.4µM,u,n[11.6 µM],27,
NCCc1cc(O)c(O)cc1O,89µM,n,-76,15µM,25µM,u,u,
CCN(CC)c1ccc(/C=C2\C(=O)NC(=S)N(c3ccc(OC)cc3OC)C2=O)o1,n,n,n,n,n,n,x,
Cc1cc(C=C(C#N)C#N)ccc1N1CCCC1,u,n,n,n,u,n,76,
N#Cc1ccc(CN2CCCC3(CCN(C(=O)Oc4ccccc4)CC3)C2)cc1,n,x,x,x,x,x,x,
CC(C)CS(=O)(=O)C1=NN2C(=N)/C(=C\c3ccc(OC(=O)c4ccco4)cc3)C(=O)N=C2S1,u,n,-84,21µM,n,u,u,
CN1C(=O)COc2c(C(=O)N[C@@H]3CN4CCC3CC4)cc(Cl)cc21,n,x,x,x,x,x,x,
O=C1NC(=S)NC(=O)C1=Cc1cccn1-c1ccc(O)cc1,25µM,n,-84,2.4µM,35µM,45µM,76,VDR confirm=8.4;VDR FP=u;VDR bla reporter=u;VDR viability=u;TbPYK confirm=7.1µM;TbPYK ADP-Glo=16µM
C=C1Nc2ccccc2C(=O)N1c1ccccc1C,n,x,x,x,x,x,x,
Cc1c(C=C2C(=O)N(C)C(=O)N(C)C2=O)c(=O)n(-c2ccccc2)n1C,n,n,n,u,n,n,x,
O=C(O)CCn1cc(C=C2C(=O)NC(=S)NC2=O)c(-c2ccccc2)n1,10µM,n,-91,2.7µM,n,u,x,VDR confirm=21;VDR FP=u;VDR bla reporter=n;VDR viability=n;TbPYK confirm=1.6µM;TbPYK ADP-Glo=4.5µM
CCOc1cccc(N2C(=O)/C(=C/c3ccco3)C(=O)NC2=S)c1,u,n,-93,12µM,22µM,35µM,43,
O=C(NN=Cc1ccc(N(CCCl)CCCl)cc1)c1cc(=O)[nH]c(=O)[nH]1,n,n,n,n,n,n,x,
CC[C@H](C)[C@H](NC(=O)[C@@H]1CCCN1C(=O)[C@H](CCC(=O)O)NC(=O)[C@@H](NC(=O)[C@H](Cc1ccccc1)NC(=O)[C@@H]1CCCN1C(=O)[C@@H](N)Cc1ccc(O)cc1)C(C)C)C(=O)O,n,x,x,x,x,x,x,
CC[n+]1c(-c2ccccc2)c2cc(N)ccc2c2ccc(N)cc21,6.3µM,n,n,n,13µM,3µM,17,
CCCCCCC(=O)O[C@H]1CC[C@H]2[C@@H]3CCC4CC(=O)C=C(C)[C@]4(C)[C@H]3CC[C@]12C (some centres undefined),n,x,x,x,x,x,x,
COc1cc2c(cc1OC)-c1c3c(cc4c1[C@@H](C2)N(C)CC4)OCO3,n,n,n,n,2.5µM,u,34,
CC(C)[C@@H]1CN[C@H](C(=O)O)[C@@H]1CC(=O)O,n,x,x,x,x,x,x,
O=C(Cc1cc(=O)oc2cc(O)ccc12)NN=Cc1ccc(N(CCCl)CCCl)cc1,n,n,n,n,32µM,u,38,
CCCC(C)(COC(N)=O)COC(=O)NC1CC1 (centres undefined),n,x,x,x,x,x,x,
CCCCCCCCCCCCCCCCOC[C@@H](COP(=O)([O-])OCC[N+](C)(C)C)OC(C)=O,n,x,x,x,x,x,x,
SMILES,VDR inhibitor,TCR activator,PI5P4Ka inh,PLK1 PBD block,FEN1 inh-1,WRN helicase inh-1,FEN1 inh-2,others
COc1cc2c(cc1OC)-c1c(OC)c(OC)cc3c1C(C2)N(C)CC3 (centres undefined),n,n,n,n,n,n,x,
O=C(O)/C=C/C(=O)c1ccc2c(c1)CCc1ccccc1-2,3.5µM,n,u,6µM,u,1.5µM,x,VDR confirm=3.8;VDR FP=u;VDR bla reporter=u;VDR viability=u;WRN helicase inh-2=u;TO displacement=n;BLM helicase inh=19µM;TbPYK confirm=13µM;TbPYK ADP-Glo=16µM
Cc1ccc(N2C(=O)NC(=O)/C(=C\c3cc(C)n(-c4sc5c(c4C#N)CCCC5)c3C)C2=O)cc1,45µM,n,u,0.6µM,u,50µM,76,
CN1C(=O)C(=Cc2ccccc2OS(=O)(=O)c2ccccc2)C(=O)N(C)C1=O,25µM,n,n,5.3µM,n,n,x,VDR confirm=27;VDR FP=11µM;VDR bla reporter=n;VDR viability=n;TbPYK confirm=20µM;TbPYK ADP-Glo=u
N[C@@H](Cc1cc(I)c(O)c(I)c1)C(=O)O,u,n,-98,n,7.9µM,u,60,
O=C(Nc1ccccc1)N1CC2(CCN(C(=O)Oc3ccccc3)CC2)C1,n,x,x,x,x,x,x,

# Source: PubChem (National Center for Advancing Translational Sciences (NCATS))
